The values that follow come from PubChem BioAssay AID602163 (The Scripps Research Institute Molecular Screening Center, 2012).

Each structure is given as a SMILES string. The campaign covered roughly 360,000 compounds. About 1,100 (0.31%) were called active. For the sample, actives were picked, then their nearest neighbours and some compounds at random. Values without a mark were called inactive. Rule as the data show it: active = activation above about 7.5%; inactive = the rest.

The assay concerns Methionine sulfoxide reductase A (Bos taurus). Description: activation of methionine sulfoxide reductase A – biochemical, absorbance, bovine, HTS, primary screen (AID 602163).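 Also: 0% = vehicle and 100% = reference activator.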 Particulars: purified bovine MsrA, absorbance read-out; at 10.6 µM; stronger effect = higher value.
`CCN(/N=C/c1ccc(N(C)C)cc1)c1nc2ccccc2[nH]1`: the activation is -3.63%.

Consider `Cc1cccc(-n2cnc(C(=O)NNC(=S)Nc3ccccc3)c2)n1`, for which the activation is -2.6%.

`COc1ccccc1NC(=O)C1CCCN1S(=O)(=O)c1ccc(Cl)cc1` (stereo not given): the activation was -9.31%.

With `CC(C)COC(=O)n1c(=O)oc2ccc(S(=O)(=O)N3CCCCC3)cc21`, the activation was -0.43%.

Take `O=S1(=O)C=C(SCCN2CCCC2)c2ccccc21`: the activation was 3.43%.

In the case of `Cc1cccc(NC(=O)CSc2nnc(CCCCCNC(=O)OC(C)(C)C)o2)c1C`, the activation is -0.45%.

For `CCN(CC(=O)Nc1ccccc1OC)C(=O)CC1CC2CCC1C2` (stereo not given), the activation was 7.82% (active).

With `CSc1ccc(Cl)c(C(=O)OCC(=O)N2CC(C)OC(C)C2)c1` (stereo not given), the activation is 1.67%.

Consider `CCOc1ccc2[nH]c(=S)sc2c1`, for which the activation was 8.43% (active).

As to `C=CCn1c(SCC(=O)c2c(N)n(C)c(=O)n(C)c2=O)nc2sc(CC)cc2c1=O`, the activation was 8.63% (active).

As for `O=C1[C@@H]2C(Cc3ccc(O)cc3)NC3(C(=O)Nc4ccc(F)cc43)[C@@H]2C(=O)N1c1ccc(F)cc1` (stereo not given in full), the activation was -1.38%.

As for `COC(=O)C1CCN(C(=O)COC(=O)c2cc(S(=O)(=O)N3CCOCC3)ccc2C)CC1`, the activation is -0.23%.

For `COc1ccc(CCNC(=O)CN2CCC(n3nnc4cc(F)ccc43)CC2)cc1OC`, the activation is -2.2%.

Consider `COc1cc(C(=O)OCC(=O)NC23CC4CC(CC(C4)C2)C3)cc(OC)c1OC`, for which the activation is -1.08%.

In the case of `CCC(C)CCN1CCN=C1N(C)C` (stereo not given), the activation was -6.93%.

Turning to `COc1cccc(CNCCc2c[nH]c3ccccc23)c1OCc1ccccc1F`, the activation was 7.97% (active).

Regarding `COc1ccc(OC)c(NC(=O)COC(=O)Cc2ccsc2)c1`, the activation was -3.82%.

As to `CC(=O)c1ccc(-n2nnnc2SCC(=O)N2CCN(C(=O)c3ccco3)CC2)cc1`, the activation is -6.56%.

In the case of `COc1ccccc1-n1c(C)nc2cc(C(=O)NCc3ccc4c(c3)OCO4)ccc21`, the activation was -1.98%.

Regarding `COc1ccc(CN(C)C(=O)Cc2c[nH]c3ccccc23)c(OC)c1OC`, the activation is -0.09%.
